For eleven substances, GI50 results are on record in ChEMBL document CHEMBL1201862, “PubChem BioAssay data set” (2004).

Screen size: about 52,000 sequences; about 3,800 (7.3%) were called active. No stated cut-off is given here; in the data, active = GI50 up to about 1.1 µM and inactive = higher. Not all results are given here. Measured potencies and affinities stand elsewhere.

For this test, the system named is HOP-92.
As for “[Bis(aminomethyl)diethylsilane]tetrachloroplatinum(IV), CHEMBL2146203”, growth was halved (GI50) at 4.25 µM.

Take “[Bis(aminomethyl)dimethylsilane]dichloroplatinum (II), CHEMBL2146201”: it took 29.4 µM to inhibit growth by half (GI50).

On to “[Bis(aminomethyl)pentamethylenesilane]dichloropaltinum(II), CHEMBL2146202”, for which it took 40.4 µM to inhibit growth by half (GI50).

For the substance “[Bis(aminomethyl)dimethylsilane]tetrachloroplatinum(IV), CHEMBL2146190”, halving of growth (GI50) required 14.4 µM.

“[Bis(aminomethyl)tetramethylenesilane]dichloropaltinum(II), CHEMBL2146205” gave a GI50 of 28.4 µM.

For “mu-(1,7-nanodiamine-N,N')bis-(cis-aminedichloroplatimum (II)), CHEMBL2146215”, it took 41.8 µM to inhibit growth by half (GI50).

The substance “cis-Bis[[(trimethylsilyl)methyl]amino]tetrachloroplatinum(IV), CHEMBL2146191” had a GI50 of 3.11 µM.

Substance “[Bis(aminomethyl)pentamethylenesilane]tetrachloropaltinum(IV), CHEMBL2146204” had a GI50 of 24.2 µM. This GI50 lies about 7.8-fold higher than the previous one.

Regarding “[Bis(aminomethyl)ethylmethylsilane]tetrachloroplatinum(IV), CHEMBL2146192”, the GI50 worked out at 21.3 µM. This GI50 and that of the substance before are within 1.5-fold of each other.

On to “[Bis(aminomethyl)tetramethylenesilane]tetrachloropaltinum(IV), CHEMBL2146189”, for which the GI50 came to 21.5 µM.

Consider CISPLATIN, CHEMBL11359, for which halving of growth (GI50) required 3.74 µM.
